Assay outcomes: PubChem BioAssay, National Center for Advancing Translational Sciences (NCATS)
IL1B secr inh = inhibitors of inflammasome signaling (IL-1 beta secretion) | THP-1 LPS/ATP IL-1B secretion, AlphaLISA, 16 h; hits give low values | 360,000 compounds, 4.7% hits | activity change, % at 57.5 µM | AID 743279; in the data active = activity change below about -50%; inconclusive = mostly about -30% to -49%
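THP-1 cells pretreated 1 hr with compounds (up to 57.5 uM final), then stimulated with LPS (250 ng/mL final) plus ATP (1.25 mM final); secreted IL-1B measured by AlphaLISA after 16 hr, decreased signal indicating inhibition.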
DT40 TDP1 no CPT = qHTS for Inhibitors of human tyrosyl-DNA phosphodiesterase 1 (TDP1): qHTS in cells in absence of CPT. DT40 Tdp1-/- hTDP1 cells, no CPT, ATP luminescence, 48 h. 420,000 compounds, 15% hits. AID 686978, 2013. Potency, µM (highest dose often 46.2 µM), for the others: top-dose activity change, negative = growth inhibition, usual class: inhibitors; also: potency is read from the fitted curve at half-maximal effect; nearly all actives have a fitted effect of over 55% in size
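No-CPT arm: Tdp1-/-;hTDP1 DT40 cells (400/well) plus compounds, incubated ≥48 hr at 37 °C. Readout CellTiter-Glo luminescence.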
uPA surface inh = inhibitors of cell surface uPA generation. Potency, µM (highest dose often 38.3 µM), without a hit: at the highest dose activity change, negative = inhibition, most hits filed as inhibitors. 330,000 compounds, 0.31% hits. cell surface uPA generation assay, qHTS; active = well fitted inhibition curve with a large enough effect; inconclusive = small, poorly fitted or top-dose-only effect; inactive = no such curve, though single readings can be large or run the other way; tested in mouse RAW 264.7 cells; also: potency is read from the fitted curve at half-maximal effect; nearly all actives have a fitted effect of over 55% in size
DT40 TDP1 CPT = DT40-hTDP1 cell growth loss with CPT; Potency, µM (top dose mostly 46.2 µM), without a hit: at the top dose activity change, negative = growth inhibition, hits mostly inhibitors; chicken DT40 Tdp1-/-;hTDP1 cells + 20 nM CPT, ATP luminescence, 48 h; 420,000 compounds, 12% hits; AID 686979; also: potency is read from the fitted curve at half-maximal effect; nearly all actives have a fitted effect of over 55% in size
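Cell growth measured by CellTiter-Glo luminescence after a minimum 48 h, 37 C compound exposure with 20 nM CPT in Tdp1-knockout DT40 cells stably expressing hTDP1, seeded 400/well; qHTS titration format.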
HT1080NT lethal = kills 2HG-producing HT-1080-NT fibrosarcoma cells; HT-1080-NT fibrosarcoma viability, CellTiter-Glo ATP luminescence, 48 h; Potency, µM (series often up to 46.1 µM), without a hit: top-dose activity, negative = less viability, usual class: cytotoxic; 360,000 compounds, 1.6% hits; AID 686970;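 also: NT is the 2HG producing partner of a matched IDH1 knockdown line; potency is read from the fitted curve at half-maximal effect; 0% = DMSO-treated cells and -100% = media-only wells without cells; nearly all actives have a fitted effect of over 55% in size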
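HT-1080-NT; 750 cells/well; 5% FBS RPMI; 48 h compound, 37 degrees C; CellTiter-Glo luminescence; curve fitting and curve-class assignment.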
HT1080 IDH1KD tx = toxicity to HT-1080 IDH1 knockdown cells (counter line). 360,000 compounds, 2% hits. Potency, µM (doses to about 46.1 µM), for the others: at the top dose activity, negative = toxicity, actives largely listed as cytotoxic. HT-1080 IDH1 knockdown viability, ATP luminescence, 48 h;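 also: potency is read from the fitted curve at half-maximal effect; 0% = DMSO wells and -100% = cell-free medium wells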
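Luminescent ATP read-out (CellTiter-Glo, 10 min at room temperature) after 48 h compound exposure at 37 °C gave viability of IDH1-knockdown HT-1080 cells. Activity was normalised to DMSO and cell-free wells, then fitted as concentration-response curves.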
The depositor's hits bear a star; ? = inconclusive; . = not tested or not shown; ! = not active in a repeat; [ ] = remark or other dose. The list is not random: actives were taken first. Their share in the collection is about 19%. Unless noted, calls follow the shape of the dose curve; as a rule, active = well fitted curve in the direction sought with a large enough effect; inconclusive = small, poorly fitted or top-dose-only effect, or another doubt; inactive = no such curve, though single readings can be large; an effect the other way counts as inactive or inconclusive. Unless noted, % is scaled to controls: 0 for no effect and ±100 for the full control effect.

SMILES	IL1B secr inh	DT40 TDP1 no CPT	uPA surface inh	DT40 TDP1 CPT	HT1080NT lethal	HT1080 IDH1KD tx
CC(O)[C@H]1CN=C(N)N1CC1CCCCC1 (some centres not stated)	28.0	-20.9%	4.8%	?	3.0%	0.0%
COc1ccc(OC)c(S(=O)(=O)NC2CC(=O)N(c3cccc(F)c3)C2)c1 (configuration not stated)	0.0	?	2.6%	-3.6%	3.0%	4.1%
CCCS(=O)(=O)N1CCCC(C(=O)NCCOC)C1 (configuration not stated)	.	-0.4%	.	2.2%	.	.
CCCCCCCCN1C(=O)[C@H](CC(=O)NCC2CCCCC2)C[C@@]2(C(=O)OC)CC(C)(C)CC=C12	-5.9	13µM*	.	?	-15.6%	0.4%
Cc1ccc(OCC(=O)N(Cc2ccccc2)c2ccccn2)cc1	-13.0	1.3%	-9.7%	-14.7%	10.9%	-1.0%
CC1(C)CC(=O)c2cc(OCC(=O)N3CCN(c4ccccc4F)CC3)ccc2O1	-15.9	-15.8%	5.2%	-15.3%	-1.4%	-9.2%
O=C(OCC(O)C(O)C(O)C(SCc1ccccc1)SCc1ccccc1)c1ccccc1 (configuration not stated)	-72.4*	?	9.5%	29.1µM*	-20.2%	?
Cc1ccccc1-c1nc(SCC(=O)NCC2CCCO2)c2c(=O)n(C)c(=O)n(C)c2n1 (configuration not stated)	.	-4.9%	.	-9.2%	.	.
COCC1CCCN(Cc2cn(-c3ccccc3)nc2-c2ccc3c(c2)OCO3)C1 (configuration not stated)	-7.0	-27.7%	0.9%	-12.4%	0.3%	1.5%
CCn1c(CCNC(=O)c2cccs2)nnc1SCC(=O)Nc1cccc(Cl)c1	-21.5	-11.5%	1.1%	-0.2%	1.0%	-2.8%
CN(C)c1ccc(NC(=O)CSc2nc(N)c(C(=O)Nc3ccc(N(C)C)cc3)s2)cc1	?	12.6µM*	-5.9%	10µM*	-25.6%	?
NS(=O)(=O)c1cccc(NC(=O)CN2C(=O)C(=O)N(Cc3ccccc3)C2=O)c1	25.7	8.9%	-9.9%	0.5%	0.9%	-0.6%
Cc1cc(=O)oc2cc(OCC(=O)N3CCC(C(N)=O)CC3)ccc12	-3.3	2.3%	1.9%	11.0%	0.1%	3.5%
CC(C)(C)c1cc(C(F)(F)F)nc(SCCCNC(=O)c2ccco2)n1	-16.9	20.6µM*	7.5%	23.1µM*	-1.8%	4.1%[9.24 µM]
CS(=O)(=O)N1CCC2(CCN(c3cccc(-c4ccccc4)c3)CC2)CC1	.	20.6µM*	.	?	.	.
CCCCCCSc1cccc(-c2nc3ccc(Cl)cn3c2NCc2ccccc2)c1	-6.1	23.1µM*	11.5%	20.6µM*	-4.1%	6.5%
CCOC(=O)c1csc(-c2ccc(OC)c(OC)c2)n1	-17.6	6.3%	-11.8%	23.4%	-1.4%	14.4%
COc1ccccc1C(=O)NC(=S)N1CCCc2ccccc21	3.4	?	.	?	-3.4%	4.5%
Cc1ccc(-c2nc3ccccc3[nH]2)s1	-9.1	16.4µM*	-7.7%	9.2µM*	?	?
CCCc1nnc(NC(=O)CSc2nc3ccccc3[nH]2)s1	-109.1*	?	-3.8%	?	-2.2%	-0.4%
COc1cccc([C@@H]2Oc3ccc(OC)cc3C(=O)[C@H]2O)c1	22.3	11.6µM*	?	6.51µM*	?	-16.2%
O=C(Nc1ccncc1)c1cnn2c1NC(=C1CC1)C=C2C(F)F	.	11.2µM*	.	10µM*	.	.
COc1ccccc1NC(=O)C1=C(C)Nc2nc(-c3ccco3)nn2C1c1ccccc1F (configuration not stated)	.	?	.	16.4µM*	.	.
COc1ccccc1C(=O)N/C(=C\c1ccc(Br)cc1)C(=O)N1CCCC1	-27.2	?	-4.1%	-29.7%	-21.0%	-15.8%
O=S(=O)(c1cccs1)N1CCN(c2ccc(O)cc2)CC1	26.1	2.59µM*	-4.4%	2.59µM*	-29.9%	?
SMILES	IL1B secr inh	DT40 TDP1 no CPT	uPA surface inh	DT40 TDP1 CPT	HT1080NT lethal	HT1080 IDH1KD tx
CCc1ccccc1NC(=O)Nc1cccn(Cc2ccccc2F)c1=O	-25.8	?	14.6%	?	-5.9%	-14.5%
O=C(COC(=O)c1cccs1)NC12CC3CC(CC(C3)C1)C2	-1.3	-2.6%	3.3%	16.8%	12.6%	4.0%
COC(=O)c1ccc(NC(=O)N2CCC(CN3CCc4ccccc4C3)CC2)cc1	.	-26.8%	.	?	.	.
O=C(Nc1nc2ccccc2n1CCN1CCCCC1)c1ccco1	-0.3	?	12.4%	?	9.0%	13.1%
Oc1c(N=Nc2nn[nH]n2)ccc2ccccc12	102.7	16.4µM*	.	16.4µM*	?	?
CCc1ccc(C(=O)c2cn(CC(=O)Nc3ccc4c(c3)OCO4)c3ccc(F)cc3c2=O)cc1	.	?	.	-24.6%	.	.
O[C@@H]1CN(CC2CCCCC2)[C@@H](c2ccccc2)C[C@H]1n1cc(C2CC2)nn1	2.6	8.2µM*	.	?	5.7%	4.4%
Cc1ccc(S(=O)(=O)Nc2ccc(NC(=O)Nc3cccc(C(F)(F)F)c3)cc2)cc1	-97.1*	?	-13.1%	18.4µM*	?	?
OC[C@@H]1CN(CCc2ccccc2)C[C@H](n2cnc3c(NCc4ccc(F)cc4)ncnc32)O1	-4.0	?	.	?	-25.9%	0.0%
COc1ccc(-c2cc(=O)n(-c3nc4ccccc4[nH]3)[nH]2)cc1	54.9	-78.0%	.	35.5µM*	22.4µM*	?
c1cc2c3c(cccc3c1)NN=N2	16.8	?	-6.1%	?	4.0%	6.8%
O=C(Nc1nc(-c2ccccc2)c(C(=O)c2ccccc2)s1)c1ccc(S(=O)(=O)N2CCCCC2)cc1	9.7	?	2.3%	-22.7%	14.6%	13.9%
O=S(=O)(CCSc1nc2ccccc2s1)c1nc2ccccc2s1	-100.0*	3.66µM*	-10.3%	6.51µM*	20.6µM*	20.6µM*
O=C(c1c2c(nc3ccccc13)C(=O)N(C1CCCCC1)C2)N1CCN(c2ccc(F)cc2)CC1	.	25.9µM*	.	20.6µM*	.	.
NS(=O)(=O)c1ccccc1	23.5	-7.0%	0.8%	-19.8%	-2.6%	12.4%
Cn1c(=O)c(=O)n(C)c2cc(N3CCOCC3)c(NS(=O)(=O)c3ccc(Br)cc3)cc21	-69.4*	-8.9%	-0.9%	-30.0%	-1.0%	-0.9%
Cc1ccc(NS(=O)(=O)c2ccc(NC(=O)c3ccccc3C(=O)O)cc2)c(C)c1	-67.4*	-1.5%	5.4%	-0.8%	?	1.0%
Cn1ccnc1C(=O)c1cc(SCC(=O)NC2CC2)nc2ccccc12	-2.2	4.8%	-1.4%	6.6%	0.4%	0.8%
